Experiment in all cases: NCI-60 one-dose screen, 48 h (100 = growth as untreated, 0 = no growth, -100 = all killed)
One test relates to HCT-15 colon. As to conditions: 10 µM.
In a further test the test system is HT29 colon. The note with it: 10 µM.
The next test concerns SNB-75 CNS. As to conditions: 10 µM.
The subject of another test is SNB-19 CNS. The note with it: 10 µM.
The subject of another test is U251 CNS. The note with it: 10 µM.
The subject of the next test is PC-3 prostate. As to conditions: 10 µM.
In a further test the test system is SK-MEL-5 melanoma. As to conditions: 10 µM.
A further test concerns UACC-62 melanoma.
The next test has as its system LOX IMVI melanoma. As to conditions: 10 µM.
The test system of the next test is SK-MEL-28 melanoma. As to conditions: 10 µM.
The test system of the next test is SK-MEL-2 melanoma. As to conditions: 10 µM.
Another test deals with EKVX NSCLC. As to conditions: 10 µM.
The test system of another test is UO-31 renal. The note with it: 10 µM.
The test system of the next test is TK-10 renal.
The next test deals with ACHN renal. As to conditions: 10 µM.
A further test deals with CAKI-1 renal. As to conditions: 10 µM.
The next test has as its system A498 renal. As to conditions: 10 µM.
The test system of another test is CCRF-CEM leukemia. As to conditions: 10 µM.
Another test relates to MOLT-4 leukemia. As to conditions: 10 µM unless noted.
A further test has as its system SN12C renal. As to conditions: 10 µM.

This is an account of results in PubChem BioAssay (NCI).

SMILES strings stand for the structures. Several values for one entry are separate records, joined by “and”; a condition that tells them apart may be missing. Equal entries are not always repeated. This is part of a sample that, as a whole, favours compounds with a hit. Of some 83,000 tested, about 20% had one in any assay.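 Treatment: one concentration, 48 hours, 96-well format. Scoring: percent growth, with anything below 10 considered active.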 Values without a mark were called inactive. Activity calls are given as the source filed them.

On to `O=S(=O)(c1cc(Cl)ccc1O)c1cc(Cl)ccc1O`, for which the growth in the test with HCT-15 colon was 94.2%; in the test with HT29 colon, 105%; in the test with SNB-75 CNS, 77.1%; in the test on SNB-19 CNS, 91.8%; in the test on U251 CNS, 76.7%; with PC-3 prostate, 80.6%. Further, the growth in the test on SK-MEL-5 melanoma was 53.5%; in the test on UACC-62 melanoma (10 µM), 31.1%; in the test on LOX IMVI melanoma it was 93.5%; in the test on SK-MEL-28 melanoma it was 87.5%; in the test on SK-MEL-2 melanoma it was 64%; in the test with EKVX NSCLC, 100%. Moreover, the growth in the test on UO-31 renal was 71.8%; in the test on TK-10 renal (10 µM) it was 87.5%; in the test on ACHN renal it was 84.9%; with CAKI-1 renal, 92.1%; with A498 renal, 59.6%; in the test on CCRF-CEM leukemia, 76.2%. Also, the growth with MOLT-4 leukemia was 90.2%.
Take `Cc1cc(O)c2c(c1O)C(=O)C13C(=C2O)C(=O)C2C(O)C1C1C(O)C3C(=O)C3=C(O)c4c(O)cc(C)c(O)c4C(=O)C321` (stereo not given): the growth with HCT-15 colon is 16.4%; with HT29 colon, 3.7% (active); with SNB-75 CNS, 20%; in the test with SNB-19 CNS it was 5.61% (active); with U251 CNS it was 12.3%; with PC-3 prostate, 10.3%. For the same compound, the growth in the test on SK-MEL-5 melanoma is -74.9% (active); in the test with UACC-62 melanoma (10 µM) it was -48.1% (active); in the test with LOX IMVI melanoma, 7.97% (active); in the test with SK-MEL-28 melanoma, 9.99% (active); in the test on SK-MEL-2 melanoma, -6.64% (active); in the test on EKVX NSCLC, 44.3%. Further, the growth is 22.6% in the test on UO-31 renal; 22.3% with TK-10 renal (10 µM); 11.4% in the test with ACHN renal; -33.6% (active) in the test with CAKI-1 renal; 4.16% (active) with CCRF-CEM leukemia; 8.98% (active) in the test on MOLT-4 leukemia.
As to `Cn1ncc2cc3c(Nc4ccc(Cl)cc4)cccc3nc21`, the growth in the test on HCT-15 colon was 88.1%; in the test with HT29 colon, 78.7%; in the test with SNB-75 CNS, 97.2%; with SNB-19 CNS, 99.3%; in the test with U251 CNS, 81.2%; with PC-3 prostate it was 79.8%. The growth is 82.1% in the test on SK-MEL-5 melanoma; 98.6% in the test with UACC-62 melanoma (10 µM); 87% with LOX IMVI melanoma; 95.8% in the test on SK-MEL-28 melanoma; 99.4% in the test with SK-MEL-2 melanoma; 76.7% in the test with EKVX NSCLC. For the same compound, the growth in the test with SN12C renal was 93.7%; in the test with UO-31 renal it was 62.5%; with TK-10 renal (10 µM), 92.9%; in the test with ACHN renal it was 90.5%; in the test on CAKI-1 renal, 88.6%; in the test with A498 renal, 75.4%. For the same compound, the growth in the test on CCRF-CEM leukemia was 95.5%; in the test with MOLT-4 leukemia, 89%.
On to `C=C1N(C)c2ccc(Cl)cc2C1(C)C`, for which the growth in the test with HCT-15 colon was 106%; in the test on HT29 colon, 35.7%; in the test on SNB-75 CNS, 62%; in the test with SNB-19 CNS, 55.1%; in the test with U251 CNS it was 22.8%; in the test on PC-3 prostate, 32.9%. For the same compound, the growth in the test with SK-MEL-5 melanoma is 90.5%; in the test on UACC-62 melanoma (10 µM), 69.5%; with LOX IMVI melanoma, 51.9%; in the test with SK-MEL-28 melanoma, 84.5%; in the test on SK-MEL-2 melanoma it was 101%; in the test with EKVX NSCLC it was 25.2%. In addition, the growth in the test on UO-31 renal was 78.5%; in the test with TK-10 renal (10 µM) it was 83.8%; with ACHN renal, 94.9%; with A498 renal, 84.1%; with CCRF-CEM leukemia, 42.2%; with MOLT-4 leukemia, 35.8%.
In the case of `N#C/C(=C/N1C(=O)/C(=C/c2ccc([N+](=O)[O-])cc2)SC1=S)c1nc2ccccc2s1`, the growth is 95.6% in the test on HCT-15 colon; 98.6% in the test with HT29 colon; 84.5% with SNB-75 CNS; 86.4% in the test on SNB-19 CNS; 69.4% in the test with U251 CNS; 79.7% in the test with PC-3 prostate. The growth in the test with SK-MEL-5 melanoma was 63.5%; in the test on UACC-62 melanoma (10 µM) it was 70.1%; in the test with LOX IMVI melanoma, 88%; in the test with SK-MEL-28 melanoma, 105%; with SK-MEL-2 melanoma, 94.4%; with EKVX NSCLC, 82.3%. Further, the growth is 64% with UO-31 renal; 96.3% in the test on TK-10 renal (10 µM); 86.5% in the test with ACHN renal; 97% in the test on CAKI-1 renal; 6.8% (active) in the test on A498 renal; 84% with CCRF-CEM leukemia. Besides, in the test with MOLT-4 leukemia, the growth was 78.8%.
On to `O=C1c2cccc3cc([N+](=O)[O-])cc(c23)C(=O)N1CCN1CCCC1`, for which the growth is -7.27% (active) in the test on HCT-15 colon; 2.59% (active) in the test with HT29 colon; -15.1% (active) in the test with SNB-75 CNS; -0.129% (active) with SNB-19 CNS; -12.3% (active) in the test with U251 CNS; 14.4% in the test with PC-3 prostate. The growth in the test with SK-MEL-5 melanoma is -88.6% (active); in the test on UACC-62 melanoma (10 µM) it was -66.1% (active); in the test on LOX IMVI melanoma, -65.9% (active); in the test with SK-MEL-28 melanoma, -36.5% (active); in the test on SK-MEL-2 melanoma, 4.73% (active); with EKVX NSCLC it was 10.9%. Besides, the growth was -18.2% (active) with SN12C renal; -42.8% (active) in the test on UO-31 renal; -11.3% (active) with TK-10 renal (10 µM); -57.9% (active) with ACHN renal; -14% (active) in the test with CAKI-1 renal; -64.4% (active) in the test on A498 renal. Also, the growth with CCRF-CEM leukemia is -5.62% (active); with MOLT-4 leukemia it was -17.9% (active).
In the case of `C=C(C)[C@@H]1CCc2c(O)c(O)c(=O)cc(C)c2C1`, the growth in the test on UACC-62 melanoma (100 µM) is -52.3% (active) and -85% (active); with TK-10 renal (100 µM), -17% (active) and -96.5% (active).
In the case of `COc1cc(N)ccc1Nc1c2ccccc2nc2ccccc12`, the growth was -10.1% (active) with HCT-15 colon; -62.4% (active) with HT29 colon; 91% in the test on SNB-75 CNS; 99.7% in the test on SNB-19 CNS; 59% in the test with PC-3 prostate; 85% in the test on SK-MEL-5 melanoma. Besides, the growth in the test with UACC-62 melanoma (10 µM) was 89.6%; in the test on LOX IMVI melanoma it was -23.6% (active); with SK-MEL-28 melanoma, 107%; in the test on SK-MEL-2 melanoma, 109%; with UO-31 renal, 50.6%; in the test on TK-10 renal (10 µM), 88.3%. Moreover, the growth in the test with ACHN renal is 88.6%; in the test on CAKI-1 renal it was 70.5%; in the test with A498 renal, 87.3%; in the test with MOLT-4 leukemia, 2.72% (active).
For `Cc1cc(C)c(N2C(=O)CC(Sc3ccccc3N)C2=O)c(C)c1` (stereo not given), the growth was 58% in the test on HCT-15 colon; 66.2% with HT29 colon; 55.7% in the test with SNB-75 CNS; 83.1% with SNB-19 CNS; 81.3% in the test with U251 CNS; 68.4% in the test on PC-3 prostate. The growth is 60.8% in the test with UACC-62 melanoma (10 µM); 69.9% in the test on LOX IMVI melanoma; 60.7% in the test on SK-MEL-28 melanoma; 88.5% in the test with SK-MEL-2 melanoma; 87.1% in the test on EKVX NSCLC; 55.5% in the test with UO-31 renal. Also, the growth in the test with TK-10 renal (10 µM) was 123%; in the test on ACHN renal, 87.7%; with CAKI-1 renal, 47.7%; with A498 renal, 54.2%; in the test on CCRF-CEM leukemia, 34.9%; in the test on MOLT-4 leukemia it was 76.5%.
